# According to PubChem BioAssay (Tox21):
# Inconclusive results are not listed. Entries that show only a call come without a potency. Values without a mark were called inactive. Calls of active or inactive are those of the source. Calls follow the shape of the dose curve; as a rule, active = well fitted curve in the direction sought with a large enough effect in the repeat runs; inconclusive = weak or mixed curves; inactive = no such curve, though single readings can be large; an effect the other way counts as inactive or inconclusive.
# Columns and labels:
# [1] = target: Cytochrome P450 2D6 (Homo sapiens) (UniProt P10635); experiment: Cytochrome P450 Family 2 Subfamily D Member 6 (CYP2D6) small molecule antagonists: luciferase reporter qHTS assay (AID 1671196); also: nearly all actives have a fitted effect of over 50% in size; also: potency is read from the fitted curve at half-maximal effect; as to activity change, negative = inhibition: series mostly up to about 120 µM
# Cytochrome P450 2D6 (Homo sapiens), sequence (P10635 whole entry, looked up): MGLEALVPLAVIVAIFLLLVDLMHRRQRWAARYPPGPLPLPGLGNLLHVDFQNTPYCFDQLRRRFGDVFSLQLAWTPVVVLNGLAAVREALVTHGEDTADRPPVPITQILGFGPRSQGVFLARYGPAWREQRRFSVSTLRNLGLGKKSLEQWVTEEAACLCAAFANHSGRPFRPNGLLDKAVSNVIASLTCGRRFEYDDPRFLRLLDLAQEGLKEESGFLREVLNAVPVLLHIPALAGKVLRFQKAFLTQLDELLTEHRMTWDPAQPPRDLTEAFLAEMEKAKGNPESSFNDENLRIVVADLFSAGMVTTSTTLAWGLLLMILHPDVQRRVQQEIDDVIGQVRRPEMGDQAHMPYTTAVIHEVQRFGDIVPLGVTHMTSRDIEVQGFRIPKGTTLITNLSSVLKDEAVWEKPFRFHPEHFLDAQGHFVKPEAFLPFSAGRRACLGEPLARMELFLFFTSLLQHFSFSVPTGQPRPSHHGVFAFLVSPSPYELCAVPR
# Summary of the method: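 Inhibition of CYP2D6 was gauged by loss of luminescence, since light produced tracks the luciferin generated from a proluciferin substrate. A 10 min room-temperature preincubation preceded 1 h NADPH-supported turnover.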
# [2] = target: Cytochrome P450 2C19 (Homo sapiens) (UniProt P33261); experiment: Cytochrome P450 Family 2 Subfamily C Member 19 (CYP2C19) small molecule antagonists: luciferase reporter qHTS assay (AID 1671197); also: nearly all actives have a fitted effect of over 65% in size; also: potency is read from the fitted curve at half-maximal effect; as to activity change, negative = inhibition: series mostly up to about 120 µM
# Cytochrome P450 2C19 (Homo sapiens), sequence (P33261 whole entry, looked up): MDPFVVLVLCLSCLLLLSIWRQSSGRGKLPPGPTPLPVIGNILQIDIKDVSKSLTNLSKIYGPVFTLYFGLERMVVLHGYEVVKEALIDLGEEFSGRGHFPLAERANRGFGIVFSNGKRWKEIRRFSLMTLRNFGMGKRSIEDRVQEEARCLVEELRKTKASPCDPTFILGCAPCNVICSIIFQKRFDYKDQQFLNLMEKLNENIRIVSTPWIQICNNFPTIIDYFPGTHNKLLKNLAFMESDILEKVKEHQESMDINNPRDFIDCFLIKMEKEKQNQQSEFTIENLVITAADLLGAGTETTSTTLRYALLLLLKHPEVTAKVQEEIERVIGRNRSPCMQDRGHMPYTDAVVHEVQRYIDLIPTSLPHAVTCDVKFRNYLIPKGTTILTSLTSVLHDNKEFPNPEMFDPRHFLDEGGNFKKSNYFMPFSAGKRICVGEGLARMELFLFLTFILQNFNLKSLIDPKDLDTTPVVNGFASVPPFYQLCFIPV
# Summary of the method: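 Quantitative high-throughput screen of the Tox21 library using CYP2C19 with proluciferin substrate. Reaction: NADPH regeneration, 37C, 1 h, after 10 min compound preincubation at room temperature. Readout: luminescence.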
# [3] = target: Cytochrome P450 2C9 (Homo sapiens) (UniProt P11712); experiment: Cytochrome P450 Family 2 Subfamily C Member 9 (CYP2C9) small molecule antagonists: luciferase reporter qHTS assay (AID 1671198); also: nearly all actives have a fitted effect of over 50% in size; also: potency is read from the fitted curve at half-maximal effect; as to activity change, negative = inhibition: series mostly up to about 120 µM
# Cytochrome P450 2C9 (Homo sapiens), sequence (P11712 whole entry, looked up): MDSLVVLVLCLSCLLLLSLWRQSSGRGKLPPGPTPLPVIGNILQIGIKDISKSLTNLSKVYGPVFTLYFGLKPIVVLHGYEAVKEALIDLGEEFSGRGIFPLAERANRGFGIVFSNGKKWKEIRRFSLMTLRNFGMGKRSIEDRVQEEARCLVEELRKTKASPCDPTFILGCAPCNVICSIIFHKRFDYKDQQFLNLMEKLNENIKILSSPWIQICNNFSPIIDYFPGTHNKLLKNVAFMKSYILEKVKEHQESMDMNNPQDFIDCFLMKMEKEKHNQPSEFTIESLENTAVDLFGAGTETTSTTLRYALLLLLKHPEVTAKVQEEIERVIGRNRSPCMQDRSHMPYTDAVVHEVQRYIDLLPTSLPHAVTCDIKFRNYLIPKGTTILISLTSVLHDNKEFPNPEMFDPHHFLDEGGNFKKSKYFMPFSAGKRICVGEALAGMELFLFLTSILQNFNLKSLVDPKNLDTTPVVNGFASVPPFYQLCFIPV
# Summary of the method: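 P450-Glo proluciferin substrate with CYP2C9 enzyme; 10 min RT preincubation, then NADPH regeneration 1 h at 37C; luciferin detection reagent 20 min RT, luminescence in relative luminescence units.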
# [4] = target: Cytochrome P450 1A2 (Homo sapiens) (UniProt P05177); experiment: Cytochrome P450 Family 1 Subfamily A Member 2 (CYP1A2) small molecule antagonists: luciferase reporter qHTS assay (AID 1671199); also: nearly all actives have a fitted effect of over 50% in size; also: potency is read from the fitted curve at half-maximal effect; as to activity change, negative = inhibition: series mostly up to about 120 µM
# Cytochrome P450 1A2 (Homo sapiens), sequence (P05177 whole entry, looked up): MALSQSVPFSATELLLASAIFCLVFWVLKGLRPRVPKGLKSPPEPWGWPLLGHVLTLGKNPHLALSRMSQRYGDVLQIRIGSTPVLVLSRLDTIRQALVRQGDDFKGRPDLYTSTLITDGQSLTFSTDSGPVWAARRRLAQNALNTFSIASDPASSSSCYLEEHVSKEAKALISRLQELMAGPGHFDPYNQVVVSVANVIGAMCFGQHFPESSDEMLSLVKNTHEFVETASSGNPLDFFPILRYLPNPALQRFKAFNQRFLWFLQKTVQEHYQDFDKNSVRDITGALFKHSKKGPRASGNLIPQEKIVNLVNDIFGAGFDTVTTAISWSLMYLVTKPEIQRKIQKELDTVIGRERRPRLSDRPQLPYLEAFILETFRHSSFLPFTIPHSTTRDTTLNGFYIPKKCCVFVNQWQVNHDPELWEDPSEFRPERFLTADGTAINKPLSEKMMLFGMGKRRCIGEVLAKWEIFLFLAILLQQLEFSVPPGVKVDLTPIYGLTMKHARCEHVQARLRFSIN
# Summary of the method: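 Signal from luciferin formed by CYP1A2 from a proluciferin substrate is read as luminescence, expressed in relative luminescence units. Compounds sit with enzyme 10 min, NADPH-driven reaction runs 1 h, all at room temperature.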
# [5] = target: Voltage-gated inwardly rectifying potassium channel KCNH2 (Homo sapiens) (UniProt Q12809); experiment: Human Ether-a-go-go-Related Gene (hERG) channel small molecule antagonists: fluorescence cell-based qHTS assay (AID 1671200);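 also: hERG-expressing U2OS cells given a thallium stimulus after FluxOR II dye loading; series mostly up to about 77 µM; nearly all actives have a fitted effect of over 50% in size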
# Voltage-gated inwardly rectifying potassium channel KCNH2 (Homo sapiens), sequence (Q12809 whole entry, looked up): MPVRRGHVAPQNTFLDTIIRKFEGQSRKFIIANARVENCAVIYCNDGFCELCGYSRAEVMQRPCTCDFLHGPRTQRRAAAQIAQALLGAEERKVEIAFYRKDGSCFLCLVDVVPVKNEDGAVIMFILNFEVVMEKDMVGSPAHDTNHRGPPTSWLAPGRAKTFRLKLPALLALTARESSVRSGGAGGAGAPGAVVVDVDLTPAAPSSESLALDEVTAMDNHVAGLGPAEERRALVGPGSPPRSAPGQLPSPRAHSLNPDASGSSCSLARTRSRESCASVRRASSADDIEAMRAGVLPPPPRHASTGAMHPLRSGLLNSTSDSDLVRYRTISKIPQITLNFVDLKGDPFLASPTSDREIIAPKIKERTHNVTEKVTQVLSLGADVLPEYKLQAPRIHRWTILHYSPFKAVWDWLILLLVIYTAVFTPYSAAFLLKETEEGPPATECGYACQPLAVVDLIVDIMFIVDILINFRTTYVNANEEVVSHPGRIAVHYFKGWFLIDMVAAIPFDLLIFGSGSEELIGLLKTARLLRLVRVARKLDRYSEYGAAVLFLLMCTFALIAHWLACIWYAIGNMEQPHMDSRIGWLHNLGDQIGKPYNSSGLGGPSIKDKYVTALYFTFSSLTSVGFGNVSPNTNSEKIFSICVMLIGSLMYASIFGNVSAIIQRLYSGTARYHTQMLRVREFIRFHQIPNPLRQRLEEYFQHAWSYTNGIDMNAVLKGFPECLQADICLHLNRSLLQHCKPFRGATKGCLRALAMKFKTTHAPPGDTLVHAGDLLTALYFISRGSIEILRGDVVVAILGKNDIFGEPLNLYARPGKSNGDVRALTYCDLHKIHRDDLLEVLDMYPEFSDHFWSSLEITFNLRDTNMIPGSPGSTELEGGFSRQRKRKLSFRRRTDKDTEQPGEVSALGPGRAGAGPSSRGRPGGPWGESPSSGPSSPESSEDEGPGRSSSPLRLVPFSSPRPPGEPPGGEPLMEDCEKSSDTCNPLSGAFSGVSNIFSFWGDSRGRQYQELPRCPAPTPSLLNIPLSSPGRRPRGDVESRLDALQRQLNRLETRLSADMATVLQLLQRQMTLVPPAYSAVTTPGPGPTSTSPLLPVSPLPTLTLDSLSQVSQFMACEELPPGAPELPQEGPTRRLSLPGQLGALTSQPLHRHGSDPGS
# Summary of the method: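 Kinetic two-minute fluorescence traces, sampled at 1 s, were collected following thallium stimulus of U2OS cells (1000 per well) that had been cultured overnight at 37 C and loaded with FluxOR II.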
# [6] = target: Cytochrome P450 3A4 (Homo sapiens) (UniProt P08684); experiment: Cytochrome P450 Family 3 Subfamily A Member 4 (CYP3A4) small molecule antagonists: luciferase reporter qHTS assay (AID 1671201); also: nearly all actives have a fitted effect of over 50% in size; also: potency is read from the fitted curve at half-maximal effect; as to activity change, negative = inhibition: series mostly up to about 120 µM
# Cytochrome P450 3A4 (Homo sapiens), sequence (P08684 whole entry, looked up): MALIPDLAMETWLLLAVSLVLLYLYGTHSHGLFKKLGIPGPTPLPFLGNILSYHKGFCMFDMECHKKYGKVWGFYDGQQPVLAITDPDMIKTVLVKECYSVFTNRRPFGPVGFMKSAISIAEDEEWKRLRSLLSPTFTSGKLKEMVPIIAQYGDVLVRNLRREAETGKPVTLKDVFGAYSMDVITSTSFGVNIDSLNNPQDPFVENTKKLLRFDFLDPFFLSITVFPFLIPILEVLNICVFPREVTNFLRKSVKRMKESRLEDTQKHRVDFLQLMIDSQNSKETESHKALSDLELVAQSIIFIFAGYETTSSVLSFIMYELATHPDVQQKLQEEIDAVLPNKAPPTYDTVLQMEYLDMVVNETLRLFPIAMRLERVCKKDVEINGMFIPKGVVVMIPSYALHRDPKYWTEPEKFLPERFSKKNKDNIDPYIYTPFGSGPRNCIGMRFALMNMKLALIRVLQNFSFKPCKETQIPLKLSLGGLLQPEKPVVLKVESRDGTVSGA
# Summary of the method: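 Proluciferin-to-luciferin conversion by CYP3A4, NADPH-regenerated, 1 h RT; luminescence read as RLU. Ketoconazole as control.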
# [7] = target: Nuclear receptor subfamily 1 group I member 2 (Homo sapiens) (UniProt O75469); experiment: CYP3A4 induction through human pregnane X receptor (PXR) by small molecules, qHTS assay (AID 1346984); also: nearly all actives have a fitted effect of over 40% in size
# Summary of the method: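 DPX-2 reporter cells; 24h cpd, 37C; Luciferin-IPA 3uM final x3h; One-Glo 30 min RT; lumi read.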
# [8] = target: Nuclear receptor subfamily 1 group I member 2 (Homo sapiens) (UniProt O75469); experiment: Human pregnane X receptor (PXR) activation by small molecules, qHTS assay (AID 1346985); also: nearly all actives have a fitted effect of over 40% in size
# Summary of the method: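 DPX-2 cells (HepG2 co-transfected with a PXR response element and a CYP3A4-promoter luciferase construct) were seeded at 2,000 per well, rested 5 hr at 37C, then exposed to DMSO-dissolved compounds for 24 hr. Activation was read as luciferase luminescence.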
# [9] = target: Nuclear receptor subfamily 1 group I member 2 (Rattus norvegicus) (UniProt Q9R1A7); experiment: Rat pregnane X receptor (rPXR) activation by small molecules, qHTS assay (AID 1346983); settings: rPXR luciferase reporter cells, One-Glo luminescence, 24 h; active compounds read high; also: nearly all actives have a fitted effect of over 20% in size
# Nuclear receptor subfamily 1 group I member 2 (Rattus norvegicus), sequence (Q9R1A7 whole entry, looked up): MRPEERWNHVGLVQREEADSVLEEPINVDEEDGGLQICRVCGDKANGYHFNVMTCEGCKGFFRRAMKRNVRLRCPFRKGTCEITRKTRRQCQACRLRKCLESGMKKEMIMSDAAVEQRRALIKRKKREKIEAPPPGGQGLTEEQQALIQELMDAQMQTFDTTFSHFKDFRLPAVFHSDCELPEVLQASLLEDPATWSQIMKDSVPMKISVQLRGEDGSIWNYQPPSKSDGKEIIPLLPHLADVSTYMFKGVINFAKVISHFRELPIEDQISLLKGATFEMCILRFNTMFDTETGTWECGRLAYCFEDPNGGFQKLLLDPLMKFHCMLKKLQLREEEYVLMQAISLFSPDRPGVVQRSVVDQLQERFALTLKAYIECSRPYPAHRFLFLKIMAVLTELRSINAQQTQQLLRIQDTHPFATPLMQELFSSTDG
# Summary of the method: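 Cell-based rPXR activation assay: rPXR cells, 2,000 per well, rested 5hr at 37 C, then exposed to compounds in DMSO for 24 hr at 37 C. Luciferase activity read by One-Glo luminescence after 30 min at room temperature.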
structure (smiles),measurement,setting,value
CO[Si](CCCn1c(=O)n(CCC[Si](OC)(OC)OC)c(=O)n(CCC[Si](OC)(OC)OC)c1=O)(OC)OC,Potency,[1],inactive
same,Potency,[2],inactive
same,Potency,[3],inactive
same,Potency,[4],inactive
same,Potency,[5],inactive
same,Potency,[6],17.7 µM (active)
C[C@]12CCC(=O)C=C1CC[C@H]1[C@@H]3CC[C@](O)(C(=O)CO)[C@@]3(C)C[C@H](O)[C@@]12F,Potency,[7],inactive
same,Potency,[8],inactive
same,Potency,[1],inactive
same,Potency,[2],inactive
same,Potency,[4],inactive
same,Potency,[5],inactive
O=C1c2ccccc2C(=O)c2cc(Cl)ccc21,"activity change, negative = inhibition",[1],-1.33% [at 10.5 µM]
same,"activity change, negative = inhibition",[2],-15.8% [at 10.5 µM]
same,"activity change, negative = inhibition",[3],-13.1% [at 10.5 µM]
same,Potency,[4],0.138 µM (active)
same,"activity change, negative = inhibition",[5],-0.029% [at 6.97 µM]
same,"activity change, negative = inhibition",[6],5.17% [at 10.5 µM]
CC1=C(C(=O)O)N2C(=O)[C@@H](NC(=O)[C@H](N)c3ccccc3)[C@H]2SC1,max activation,[9],-2.36%
same,Potency,[8],inactive
COc1c2occc2c(OC)c2c(=O)cc(C)oc12,max activation,[9],-1.72%
same,Potency,[2],3.47 µM (active)
same,Potency,[3],12.3 µM (active)
same,Potency,[4],0.144 µM (active)
same,Potency,[5],inactive
c1ccc(B(c2ccccc2)c2ccccc2)cc1,Potency,[1],31.7 µM (active)
same,Potency,[2],17.8 µM (active)
same,Potency,[3],31.7 µM (active)
same,Potency,[4],22.4 µM (active)
same,Potency,[5],inactive
same,Potency,[6],35.5 µM (active)
CC(C)c1ccc(C=O)cc1,Potency,[1],inactive
same,Potency,[2],inactive
same,Potency,[3],inactive
same,Potency,[4],inactive
same,Potency,[5],inactive
same,Potency,[6],inactive
N#Cc1ccccc1O,Potency,[1],inactive
same,Potency,[2],inactive
same,Potency,[3],inactive
same,Potency,[4],inactive
same,Potency,[5],inactive
same,Potency,[6],inactive
COc1ccc(CCO)cc1,Potency,[1],inactive
same,Potency,[2],71 µM (active)
same,Potency,[3],79.6 µM (active)
same,Potency,[4],63.3 µM (active)
same,Potency,[5],inactive
same,Potency,[6],inactive
O=C(O)CNC(=O)CNC(=O)CNC(=O)CSC(=O)c1ccccc1,Potency,[1],inactive
same,Potency,[2],inactive
same,Potency,[3],inactive
same,Potency,[4],inactive
same,Potency,[5],inactive
same,Potency,[6],inactive
CCCCCC/C=C/C(=O)OC,Potency,[1],inactive
same,Potency,[2],inactive
same,Potency,[3],inactive
same,Potency,[4],inactive
same,Potency,[5],inactive
same,Potency,[6],inactive
Cc1cc(C)c(C(=O)O)c(C)c1,Potency,[1],inactive
same,Potency,[2],inactive
same,Potency,[3],inactive
same,Potency,[4],39.9 µM (active)
same,Potency,[5],inactive
same,Potency,[6],inactive
CC(C)NC(=O)c1ccc(C=O)cc1,Potency,[1],inactive
same,Potency,[2],inactive
same,Potency,[3],inactive
same,Potency,[4],34.7 µM (active)
same,Potency,[5],inactive
same,Potency,[6],inactive
O=C1NC(c2ccccc2)(c2ccccc2)C(=O)N1COP(=O)(O)O,Potency,[1],inactive
same,Potency,[2],inactive
same,Potency,[3],inactive
same,Potency,[4],inactive
same,Potency,[5],inactive
same,Potency,[6],inactive
COC(=O)CCCCC(=O)O,Potency,[1],inactive
same,Potency,[2],inactive
same,Potency,[3],inactive
same,Potency,[4],inactive
same,Potency,[5],inactive
same,Potency,[6],inactive
CN(C)CCCCl,Potency,[1],inactive
same,Potency,[2],inactive
same,Potency,[3],inactive
same,Potency,[4],inactive
same,Potency,[5],inactive
same,Potency,[6],inactive
CCCCCC(C)O (stereo not drawn),Potency,[1],inactive
same,Potency,[2],inactive
same,Potency,[3],inactive
same,Potency,[4],inactive
same,Potency,[5],inactive
same,Potency,[6],inactive
CCC(C(=O)OCCN1CCOC(c2ccccc2)C1C)c1ccccc1 (stereo not drawn),Potency,[1],5.49 µM (active)
same,Potency,[2],1.38 µM (active)
same,Potency,[3],4.9 µM (active)
same,Potency,[4],inactive
same,Potency,[5],inactive
CC1(C)[C@H]2CC[C@](C)(C2)[C@H]1O,Potency,[1],inactive
same,Potency,[2],inactive
same,Potency,[3],inactive
same,Potency,[4],inactive
same,Potency,[5],inactive
same,Potency,[6],inactive
N[C@@H](Cc1ccc(O)cc1)C(=O)O,max activation,[9],3.66%
same,Potency,[8],inactive
Cc1ncc([N+](=O)[O-])n1CC(C)O (stereo not drawn),max activation,[9],-2.68%
same,Potency,[7],inactive
same,Potency,[1],inactive
same,Potency,[2],inactive
same,Potency,[3],inactive
same,Potency,[4],inactive
same,Potency,[5],inactive
same,Potency,[6],inactive
CC(N)CCCC(C)(C)O (stereo not drawn),max activation,[9],-1.43%
same,Potency,[2],inactive
same,Potency,[3],inactive
same,Potency,[4],inactive
same,Potency,[5],inactive
CC(=O)C(C)O (stereo not drawn),Potency,[1],inactive
same,Potency,[2],inactive
same,Potency,[3],inactive
same,Potency,[4],inactive
same,Potency,[5],inactive
same,Potency,[6],inactive
CCN(CC)CCN,Potency,[1],inactive
same,Potency,[2],inactive
same,Potency,[3],inactive
same,Potency,[4],inactive
same,Potency,[5],inactive
same,Potency,[6],inactive
CCCC(CC)c1ccccc1 (stereo not drawn),Potency,[1],inactive
same,Potency,[2],inactive
same,Potency,[3],inactive
same,Potency,[4],inactive
same,Potency,[5],inactive
same,Potency,[6],inactive
CCc1occc(=O)c1O,Potency,[1],inactive
same,Potency,[2],inactive
same,Potency,[3],inactive
same,Potency,[4],inactive
same,Potency,[5],inactive
same,Potency,[6],inactive
O=C(O)CSCC(=O)NC1CCSC1=O (stereo not drawn),Potency,[1],inactive
same,Potency,[2],inactive
same,Potency,[3],inactive
same,Potency,[4],inactive
same,Potency,[5],inactive
same,Potency,[6],inactive
Cc1ccnc(N)c1,Potency,[1],inactive
same,Potency,[2],inactive
same,Potency,[3],inactive
same,Potency,[4],inactive
same,Potency,[5],inactive
same,Potency,[6],inactive
CC1OCCC1=O (stereo not drawn),Potency,[1],inactive
same,Potency,[2],inactive
same,Potency,[3],inactive
same,Potency,[4],inactive
same,Potency,[5],inactive
same,Potency,[6],inactive
C=CCCCC,Potency,[1],inactive
same,Potency,[2],inactive
same,Potency,[3],inactive
same,Potency,[4],inactive
same,Potency,[5],inactive
same,Potency,[6],inactive
CCCCCCCCCCOC(C)=O,Potency,[1],inactive
same,Potency,[2],inactive
same,Potency,[3],inactive
same,Potency,[4],inactive
same,Potency,[5],inactive
same,Potency,[6],inactive
Cc1ccc2c(c1)C(=O)c1ccccc1C2=O,Potency,[1],28.2 µM (active)
same,Potency,[2],11.2 µM (active)
same,Potency,[3],12.6 µM (active)
same,Potency,[4],8.91 µM (active)
same,Potency,[5],inactive
same,Potency,[6],7.07 µM (active)
